The list is not random: actives were taken first. Their share in the collection is about 6.7%.
Pf Dd2 inh = P. falciparum Dd2 growth inhibitors, primary screen, SYBR Green fluorescence, single dose replicates | activity change, % at 10 µM | AID 1159554, 2015 | 72 h; stronger effect = lower value | 2.3% of 94,000 active; in the data active = activity change below about -80%
T cruzi growth-1 = T. cruzi intracellular proliferation inhibitors, primary screen, cell-based, beta-gal Tulahuen parasites, NIH3T3 host, luminescence; 5.9% of 77,000 active; T. cruzi beta-gal in NIH3T3, GalScreen luminescence, 90 h; inhibition, % at 8.34 µM;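 active = mean inhibition above about 93%, with at least 55% of replicates each passing it, limit read from the data, passing the limit was not always enough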
C diff growth = C. difficile growth inhibitors, primary screen, HTS | Clostridium difficile clinical isolate growth, OD600, 24 h; stronger effect = lower value | growth activity, negative = inhibition, % at 16 µg/mL (by protocol) | 0.25% of 86,000 active | AID 1259249, 2017;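 active = mean growth activity at or below -80% and every replicate also at or below -80%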;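 also: 0% = DMSO wells and -100% = levofloxacin 16 µg/mL wells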
T cruzi growth-2 = T. cruzi intracellular proliferation inhibitors, confirmation, cell-based, NIH3T3 host, beta-gal parasite, luminescence, cherry-pick; T. cruzi beta-gal in NIH3T3, GalScreen luminescence, 90 h; shares compounds with T cruzi growth-1; inhibition, % at 8.35 µM; 72% of 5,600 active; AID 651739, 2012;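 active = mean replicate inhibition above about 95% and at least 55% of replicates individually reaching it, limit read from the data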
T cruzi growth-3 = inhibitors of intracellular T. cruzi replication, confirmation, NIH3T3 host cells, beta-gal parasites, cherry-pick, set 2; shares compounds with T cruzi growth-1; T. cruzi beta-gal in NIH3T3, GalScreen luminescence, 90 h; inhibition, % at 2.09 µM; 21% of 5,600 active; AID 651740, 2012;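 active = mean inhibition above about 95%, with at least 55% of replicates also reaching it, limit read from the data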;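 also: plate controls were neutral control median for no effect and positive control median for full effect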
3T3 cytotox = cytotoxicity in mouse NIH/3T3 fibroblasts, confirmation, cytotoxicity control for T. cruzi proliferation inhibitor project, cell-based, cherry-pick, single point. shares compounds with T cruzi growth-1. NIH/3T3 viability, CellTiter-Glo ATP luminescence, 90 h. cytotoxicity (signal decrease), % at 8.35 µM. 14% of 5,600 active;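 active = mean signal decrease across replicates above about 35% based on untreated-well scatter, with enough replicates individually passing, limit read from the data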;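 also: 0% = median of neutral control wells and 100% = median of positive control wells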
3T3 cytotox 2 = NIH/3T3 fibroblast cytotoxicity, confirmation, cytotoxicity control, cell-based, cherry-pick, single point, set 2. inhibition, % at 24.9 µM. shares compounds with T cruzi growth-1. 56% of 5,600 active. NIH/3T3 viability, CellTiter-Glo ATP luminescence, 90 h;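 active = mean loss of cell viability signal at or above a set limit, and enough replicates individually reaching it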;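 also: 0% = median of neutral control wells and 100% = median of positive control wells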
* = called active by the depositor; ! = a repeat was not active.

Results for COC(=O)[C@@H]1[C@@H](CO)[C@@H]2Cn3c(ccc(-c4ccncc4)c3=O)[C@H]1N2S(=O)(=O)c1ccccc1C ?
Pf Dd2 inh: 8; T cruzi growth-1: -19; C diff growth: 1

What do the screens show for `Cc1ccc(OC(=O)N(C)C[C@H]2OCc3ccccc3-c3c(n(C)c4ccccc34)C(=O)N([C@H](C)CO)C[C@@H]2C)cc1`?
Pf Dd2 inh: -87*; C diff growth: 14

What do the screens show for `O=C(Cc1cccnc1)N1CCCCN2[C@H](C1)[C@H](c1ccc(C#CC3CCCC3)cc1)[C@@H]2CO`?
Pf Dd2 inh: 5; T cruzi growth-1: 104*; C diff growth: -1; T cruzi growth-2: 90; T cruzi growth-3: 30; 3T3 cytotox: -9; 3T3 cytotox 2: 97*

What do the screens show for `CCC(=O)N1[C@@H]2c3ccc(-c4cccc(F)c4)c(=O)n3C[C@H]1[C@H](CO)[C@H]2C(=O)OC`?
Pf Dd2 inh: 9; T cruzi growth-1: 34; C diff growth: 1

Results for COC(=O)[C@H]1[C@H](CO)[C@H]2Cn3c(ccc(/C=C/c4ccccc4)c3=O)[C@@H]1N2C(=O)C1CCC1 ?
Pf Dd2 inh: -1; T cruzi growth-1: 19; C diff growth: 3

How did COc1ccc(C#Cc2ccc([C@@H]3[C@@H](CO)N4CCCCN(C(=O)Cc5ccncc5)C[C@@H]34)cc2)cc1 do in these assays?
Pf Dd2 inh: -75; T cruzi growth-1: 117*; C diff growth: 28; T cruzi growth-2: 104*; T cruzi growth-3: 76; 3T3 cytotox: 21; 3T3 cytotox 2: 102*

How did COC(=O)[C@H]1[C@H](CO)[C@H]2Cn3c(cccc3=O)[C@@H]1N2Cc1nccs1 do in these assays?
T cruzi growth-1: -51; C diff growth: 8

What do the screens show for `COc1ccc(-c2ccc([C@H]3[C@@H](CO)N4CCCCN(C(=O)Cc5ccccc5)C[C@H]34)cc2)cc1`?
Pf Dd2 inh: -23; T cruzi growth-1: 91; C diff growth: -1

How did CC(=O)N1[C@@H]2c3ccc(-c4cccc(C(=O)N(C)C)c4)c(=O)n3C[C@H]1[C@H](CO)[C@H]2C(=O)O do in these assays?
Pf Dd2 inh: 41; C diff growth: 7

How did N#Cc1cccc(-c2ccc([C@@H]3[C@@H](CO)N4CCCCN(C(=O)Cc5cccnc5)C[C@H]34)cc2)c1 do in these assays?
Pf Dd2 inh: 25; T cruzi growth-1: 39; C diff growth: -2

What do the screens show for `COc1ccc(C#Cc2ccc([C@@H]3[C@H]4CN(C(=O)Cc5ccncc5)CCCCN4[C@H]3CO)cc2)cc1`?
Pf Dd2 inh: -59; T cruzi growth-1: 106*; C diff growth: 49; T cruzi growth-2: 92; T cruzi growth-3: 73; 3T3 cytotox: 28; 3T3 cytotox 2: 100*

How did COC(=O)C[C@H]1CC[C@H]2NC[C@H](O)COC[C@@H]2O1 do in these assays?
Pf Dd2 inh: -10; T cruzi growth-1: 60; C diff growth: -1

What do the screens show for `COC(=O)[C@@H]1[C@@H](CO)[C@@H]2Cn3c(ccc(C4=CCCC4)c3=O)[C@H]1N2S(=O)(=O)c1cn(C)cn1`?
Pf Dd2 inh: 11; T cruzi growth-1: 9; C diff growth: 0

Results for O=C(Cc1cccnc1)N1CCCCN2[C@H](C1)[C@@H](c1ccc(/C=C/c3ccccc3)cc1)[C@@H]2CO ?
Pf Dd2 inh: -13; T cruzi growth-1: 103*; C diff growth: 1; T cruzi growth-2: 105*; T cruzi growth-3: 100*; 3T3 cytotox: 48*; 3T3 cytotox 2: 105*

Results for C/C=C/c1ccc(C2[C@@H]3CN(C(C)=O)C[C@H]2N3)cc1 (some centres not stated) ?
Pf Dd2 inh: -7; C diff growth: 2

What do the screens show for `COc1ccc(C#Cc2ccc([C@H]3[C@@H](CO)N4CCCCN(C(=O)Cc5cccnc5)C[C@@H]34)cc2)cc1`?
Pf Dd2 inh: -7; T cruzi growth-1: 125*; C diff growth: -14; T cruzi growth-2: 99*; T cruzi growth-3: 103*; 3T3 cytotox: 36*; 3T3 cytotox 2: 86*

How did COc1ccc(C#Cc2ccc([C@@H]3[C@@H](CO)N4CCCCN(C(=O)Cc5cccnc5)C[C@@H]34)cc2)cc1 do in these assays?
Pf Dd2 inh: -20; T cruzi growth-1: 108*; C diff growth: -8; T cruzi growth-2: 113*; T cruzi growth-3: 60; 3T3 cytotox: 12; 3T3 cytotox 2: 103*

How did COc1ccc(C#Cc2ccc([C@H]3[C@H]4CN(C(=O)Cc5cccnc5)CCCCN4[C@H]3CO)cc2)cc1 do in these assays?
Pf Dd2 inh: 19; T cruzi growth-1: 104*; C diff growth: 10; T cruzi growth-2: 104*; T cruzi growth-3: 73; 3T3 cytotox: 29; 3T3 cytotox 2: 99*

What do the screens show for `COc1ccc(C#Cc2ccc([C@H]3[C@@H](CO)N4CCCCN(C(=O)Cc5ccncc5)C[C@H]34)cc2)cc1`?
Pf Dd2 inh: -69; T cruzi growth-1: 109*; C diff growth: 0; T cruzi growth-2: 108*; T cruzi growth-3: 86; 3T3 cytotox: 23; 3T3 cytotox 2: 106*

How did COc1cccc(-c2ccc([C@@H]3[C@H]4CN(C(=O)Cc5ccncc5)CCCCN4[C@H]3CO)cc2)c1 do in these assays?
Pf Dd2 inh: -10; T cruzi growth-1: 114*; C diff growth: -5; T cruzi growth-2: 94; T cruzi growth-3: 26; 3T3 cytotox: 7; 3T3 cytotox 2: 28

What do the screens show for `COc1ccc(-c2ccc([C@H]3[C@H]4CN(C(=O)Cc5ccccc5)CCCCN4[C@H]3CO)cc2)cc1`?
Pf Dd2 inh: -41; T cruzi growth-1: 74; C diff growth: 6

How did COc1ccc(C#Cc2ccc([C@H]3[C@H](CO)N4CCCCN(C(=O)Cc5cccnc5)C[C@@H]34)cc2)cc1 do in these assays?
Pf Dd2 inh: -70; T cruzi growth-1: 113*; C diff growth: 21; T cruzi growth-2: 106*; T cruzi growth-3: 102*; 3T3 cytotox: 43*; 3T3 cytotox 2: 105*

Results for COC(=O)[C@@H]1[C@@H](CO)[C@@H]2Cn3c(ccc(/C=C/c4ccccc4)c3=O)[C@H]1N2CC1CCCC1 ?
Pf Dd2 inh: -20; T cruzi growth-1: 32; C diff growth: 15

How did C/C=C/c1ccc([C@H]2[C@H]3CN(C(=O)Cc4cccnc4)CCCCN3[C@H]2CO)cc1 do in these assays?
Pf Dd2 inh: 15; T cruzi growth-1: 3; C diff growth: 1

What do the screens show for `CCCN1[C@@H]2Cn3c(ccc(-c4cccc(C(=O)N(C)C)c4)c3=O)[C@H]1[C@@H](C(=O)OC)[C@@H]2CO`?
T cruzi growth-1: 5; C diff growth: 0

What do the screens show for `COC(=O)C[C@H]1CC[C@@H]2NC[C@@H](O)COC[C@H]2O1`?
Pf Dd2 inh: -2; T cruzi growth-1: 71; C diff growth: -1

Source: PubChem BioAssay (Broad Institute)
